Data as given in PubChem BioAssay (NCATS).
Values joined by “and” are separate entries in the source; they are usually repeats but may differ in a detail not shown here. Identical values can stand only once. Records with an inconclusive call do not appear. Entries that show only a call come without a potency. Active and inactive are the calls of the source. Unless noted, calls follow the shape of the full dose curve. Numbered stars: 1 amine (or outer) side, 2 acyl side, 3 side chain; on linkers, the order of the positions; unused ones are H or OH. Bridge positions count the residues as written; N and C are the ends. Square brackets hold non-standard residues; d marks the D form. Peptide text beside a SMILES is read from it. * marks the point of attachment. ξ: configuration not given here. ξhTyr(3S-OH,4S-OH,3'-OSO3H) = NC(C(=O)O)[C@H](O)[C@@H](O)c1ccc(O)c(OS(=O)(=O)O)c1; Orn(4R-OH,5R-OH) = O=C([C@H](C[C@@H](O)[C@@H](O)N[*:3])N[*:1])[*:2]; X2 = CCCCCOc1ccc(-c2cc(-c3ccc(C(=O)*)cc3)no2)cc1; X3 = C[C@H]1CN([*:1])C(C(=O)[*:2])[C@H]1O; ξGln(3R-OH) = NC(=O)C[C@@H](O)C(N)C(=O)O; ξPro(4R-OH) = O=C(O)C1C[C@@H](O)CN1; ξThr(3R) = C[C@@H](O)C(N)C(=O)O

Assays:
[1] = qHTS for Inhibitors of the Functional Ribonucleoprotein Complex (vRNP) of Lassa (LASV) Arenavirus: Viability assay - alamar blue signal for LASV Primary Screen (AID 1347083; calls by dose curve; tested in HEK293 reporter line; also: potency is read from the fitted curve at half-maximal effect; nearly all actives have a fitted effect of over 80% in size)
[2] = qHTS for Inhibitors of the Functional Ribonucleoprotein Complex (vRNP) of Lymphocytic Choriomeningitis Arenaviruses (LCMV): Viability assay - alamar blue signal for LCMV Primary Screen (AID 1347085; calls by dose curve; tested in HEK293 reporter line; also: nearly all actives have a fitted effect of over 80% in size; also: potency is read from the fitted curve at half-maximal effect)
[3] = Confirmatory qHTS to identify inhibitors of SARS-CoV-2 cell entry (AID 1645844); also: potency is read from the fitted curve at half-maximal effect; nearly all actives have a fitted effect of over 45% in size
Procedure, shortened: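 HEK293-ACE2, overnight seeding; cpd 1 h, 37C/5% CO2; + SARS-CoV-2-S MLV PP (Wuhan-Hu-1, ΔC19); 48 h; Bright-Glo luminescence. Data normalised to S PP and bald PP wells.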

[4] = Cytotoxicity counterscreen for inhibitors of SARS-CoV-2 cell entry (AID 1645845); also: nearly all actives have a fitted effect of over 50% in size
Procedure, shortened: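 Counterscreen run in the same HEK293-ACE2 line as the pseudotyped-particle entry assay, without particles. Viability after 48 h at 37 C was read as ATP luminescence, scaled between cell-containing and cell-free wells.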

[5] = Primary qHTS to identify inhibitors of SARS-CoV-2 cell entry (AID 1645846); conditions: activity change, negative = inhibition: at 57.1 µM (top of the series) unless noted; also: nearly all actives have a fitted effect of over 45% in size
Procedure, shortened: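 Data are normalized to wells receiving SARS-CoV-2-S pseudoparticles and those given bald particles. Entry signal was luciferase luminescence in stable hACE2 Expi293F cells, 48 hr post-infection, after 1 hr compound pretreatment.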

[6] = VSVG counterscreen qHTS to identify inhibitors of SARS-CoV-2 cell entry (AID 1645847); also: potency is read from the fitted curve at half-maximal effect; nearly all actives have a fitted effect of over 65% in size
Procedure, shortened: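 Counterscreen using VSV-G (not spike) pseudotyped MLV particles on ACE2-expressing Expi293F cells after 1 h compound preincubation; infection ran 48 h at 37 °C. Data normalized to VSV-G PP and bald-PP wells.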

CRL-7250 = normal cell line; assay: qHTS assay to identify novel small-molecules to repurpose for Merkel cell carcinoma treatment (AID 1296009; active = well fitted inhibition curve with a large enough effect; also: nearly all actives have a fitted effect of over 60% in size); conditions: MCC and control cell lines, CellTiter-Glo viability, 72 h; series mostly up to 92 µM
Procedure, shortened: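 Dose-response viability screen; 72 hr exposure at 37 degree celsius; CellTiter-Glo added, 10 min room temperature, luminescence read; RLUs scaled between no-cell and DMSO wells.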

[7] = Confirmatory qHTS for VERO E6 Cytotoxicity Assay: Counterscreen for SARS-CoV-2 CPE Assay (AID 1508605); also: nearly all actives have a fitted effect of over 60% in size; also: potency is read from the fitted curve at half-maximal effect
[8] = Confirmatory qHTS for activators (rescue) of SARS-CoV-2 Cytopathic Effect (CPE) (AID 1508606); also: nearly all actives have a fitted effect of over 70% in size; also: potency is read from the fitted curve at half-maximal effect
[9] = Primary qHTS for inhibitors of SARS-S pseudo-typed particle cell entry (AID 1479145); also: nearly all actives have a fitted effect of over 45% in size
[10] = Primary qHTS for Huh7 cytotoxicity: counterscreen for inhibitors of MERS-S pseudotyped particle cell entry (AID 1479147); conditions: outcome: dose series up to 57.1 µM unless noted
[11] = Primary qHTS for Vero E6 cytotoxicity: counterscreen for inhibitors of SARS-S pseudo-typed particle cell entry (AID 1479150); conditions: outcome: dose series up to 57.1 µM unless noted
[12] = Primary qHTS for inhibitors of MERS-S pseudo-typed particle cell entry (AID 1479149); also: nearly all actives have a fitted effect of over 60% in size
[13] = qHTS for inhibitors of Rabies Virus screened against the NCATS CANVASS Library (AID 1347402)
[14] = target: Nucleoprotein (Lymphocytic choriomeningitis virus (strain Armstrong)) (UniProt P09992); assay: qHTS for Inhibitors of the Functional Ribonucleoprotein Complex (vRNP) of Lymphocytic Choriomeningitis Arenaviruses (LCMV): LCMV Primary Screen - GLuc reporter signal (AID 1347086); also: potency is read from the fitted curve at half-maximal effect; nearly all actives have a fitted effect of over 70% in size
Nucleoprotein (Lymphocytic choriomeningitis virus (strain Armstrong)), sequence (P09992 whole entry, looked up): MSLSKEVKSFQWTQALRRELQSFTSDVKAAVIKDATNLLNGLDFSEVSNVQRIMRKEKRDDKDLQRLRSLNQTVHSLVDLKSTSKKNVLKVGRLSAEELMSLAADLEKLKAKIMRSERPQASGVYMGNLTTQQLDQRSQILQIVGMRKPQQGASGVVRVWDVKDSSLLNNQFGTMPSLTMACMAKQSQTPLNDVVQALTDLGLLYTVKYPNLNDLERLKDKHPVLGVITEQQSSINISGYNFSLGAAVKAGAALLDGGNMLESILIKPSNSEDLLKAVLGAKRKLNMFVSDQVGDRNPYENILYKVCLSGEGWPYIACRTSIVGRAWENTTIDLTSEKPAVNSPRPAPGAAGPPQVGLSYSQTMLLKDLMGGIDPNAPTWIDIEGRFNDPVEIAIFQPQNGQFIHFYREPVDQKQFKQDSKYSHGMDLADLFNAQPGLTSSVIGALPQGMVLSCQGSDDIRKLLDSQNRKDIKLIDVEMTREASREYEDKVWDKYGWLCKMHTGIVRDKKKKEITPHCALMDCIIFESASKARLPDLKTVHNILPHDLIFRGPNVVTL

Nc1nc(=O)n([C@H]2C[C@H](O)[C@@H](CO)O2)cc1F
Potency [1]: 769 nM (active) | Potency [2]: 1930 nM (active) | Potency [3]: 10.8 nM (active) | Potency [4]: inactive | activity change, negative = inhibition [5]: -95.3% | Potency [6]: 13.6 nM (active) | Potency (CRL-7250): inactive

CC1(C)Cc2c(sc(NC(=S)NC(=O)c3ccccc3)c2C(=O)O)CO1
Potency [1]: 21700 nM (active) | Potency [2]: 38500 nM (active) | Potency [4]: inactive | Potency [5]: inactive | Potency (CRL-7250): inactive

CCC(=O)c1cc(-c2ccc(Cl)cc2)n(-c2ccc(S(N)(=O)=O)cc2)c1C
Potency [7]: inactive | Potency [8]: inactive | Potency (CRL-7250): inactive

COc1ccccc1OCCN1CC(COc2cccc3[nH]c4ccccc4c23)OCC1=O (configuration not stated)
Potency [7]: inactive | Potency [8]: inactive | Potency (CRL-7250): inactive

CN1CC[C@@H](c2c(O)cc(O)c3c(=O)cc(-c4ccc(C(F)(F)F)cc4Cl)oc23)[C@@H]1CO
Potency [7]: inactive | Potency [4]: inactive | activity change, negative = inhibition [5]: -12.4% | Potency (CRL-7250): inactive

C[C@]12CC[C@@H]3c4ccc(OC(=O)c5ccccc5)cc4CC[C@H]3[C@@H]1CC[C@@H]2O
Potency [9]: inactive | outcome [10]: inactive | outcome [11]: inactive | Potency [4]: inactive | activity change, negative = inhibition [5]: -3.2% | Potency (CRL-7250): inactive

CCOC(=O)[C@H]1O[C@@H]1C(=O)N[C@@H](CC(C)C)C(=O)NCCC(C)C
Potency [3]: 68.1 nM (active) | Potency [4]: inactive | Potency (CRL-7250): inactive

C[C@@H]1O[C@@H](O[C@H]2[C@H](OC(=O)[C@]34CCC(C)(C)C[C@H]3C3=CCC5[C@@]6(C)CC[C@H](O[C@@H]7O[C@H](CO[C@@H]8OC[C@H](O)[C@H](O)[C@H]8O)[C@@H](O)[C@H](O)[C@H]7O)C(C)(C)C6CC[C@@]5(C)[C@]3(C)C[C@H]4O)OC[C@@H](O)[C@@H]2O)[C@H](O)[C@H](O[C@@H]2OC[C@](O)(CO)[C@H]2O)[C@H]1O[C@@H]1OC[C@H](O)[C@H](O[C@@H]2OC[C@@H](O)[C@H](O)[C@H]2O)[C@H]1O (some centres not stated)
Potency [7]: 1910 nM (active) | outcome (CRL-7250): inactive [at 9.27 µM]

COc1ccc2c3c1O[C@H]1C[C@@H](O)C=C[C@@]31CCN(C)C2
Potency [9]: inactive | outcome [10]: inactive | Potency [12]: inactive | outcome [11]: inactive | Potency [4]: inactive | Potency [5]: inactive | Potency (CRL-7250): inactive

O=C([C@@H](Cc1cccc(C(F)(F)F)c1)NS(=O)(=O)c1cc(F)c2c(c1)CCNC2)N1CCCC1
Potency [4]: inactive | Potency (CRL-7250): inactive

CCOc1nc2cccc(C(=O)OCc3oc(=O)oc3C)c2n1Cc1ccc(-c2ccccc2-c2noc(O)n2)cc1
Potency [9]: inactive | outcome [10]: inactive | Potency [12]: inactive | outcome [11]: inactive | Potency [4]: inactive | Potency (CRL-7250): inactive

CC1=C2C(=O)O[C@@H](c3ccoc3)[C@]2(C)CCC1
outcome [13]: inactive | Potency (CRL-7250): inactive

CC1(C)OC(=O)C(OCC2CC2)=C1c1ccc(S(C)(=O)=O)cc1
outcome [10]: inactive | Potency [12]: inactive | outcome [11]: inactive | Potency [4]: inactive | Potency (CRL-7250): inactive

COc1cc(-c2cc(-c3ccc(N4CCNCC4)cc3)cnc2C)cc(OC)c1OC
Potency [4]: inactive | Potency (CRL-7250): inactive

O=C1NC(=O)/C(=C/c2cccc(C(F)(F)F)c2)S1
Potency [7]: inactive | Potency (CRL-7250): inactive

c1cc(OCCN2CCCCC2)cc(-c2n[nH]c3ccc(-c4ncn[nH]4)cc23)c1
Potency [2]: inactive | Potency [4]: inactive | Potency (CRL-7250): inactive

Cn1ncc2cc(-c3cnc(N)c(Cl)c3N3CCC4(CCNC4=O)CC3)ccc21
Potency [8]: 2820 nM (active) | Potency [4]: inactive | Potency (CRL-7250): inactive

C[C@H](O)[C@H](O)[C@H]1CNc2nc(N)[nH]c(=O)c2N1
outcome [10]: inactive | Potency [12]: inactive | outcome [11]: inactive | Potency [4]: inactive | activity change, negative = inhibition [5]: -28% | Potency (CRL-7250): inactive

CCc1ccc(Cc2ccc3c(c2)[C@]2(OC3)O[C@H](CO)[C@@H](O)[C@H](O)[C@H]2O)cc1
Potency [9]: inactive | outcome [10]: inactive | outcome [11]: inactive | Potency [4]: inactive | Potency (CRL-7250): inactive

Cc1c(C)n(Cc2ccc(-c3ccccc3C(=O)O)cc2)c2ccc(C(=O)N[C@@H](C)c3ccc([N+](=O)[O-])cc3)cc12
Potency [14]: 4850 nM (active) | Potency (CRL-7250): inactive

CCC(=O)NS(=O)(=O)c1ccc(-c2c(-c3ccccc3)noc2C)cc1
Potency [9]: inactive | outcome [10]: inactive | Potency [12]: inactive | outcome [11]: inactive | Potency [4]: inactive | activity change, negative = inhibition [5]: -22.2% and -23.1% | Potency (CRL-7250): inactive

COC(=O)N(C)c1c(N)nc(-c2nn(Cc3ccccc3F)c3ncccc23)nc1N
Potency [9]: inactive | outcome [10]: inactive | Potency [12]: inactive | outcome [11]: inactive | Potency [4]: inactive | Potency [5]: inactive | Potency (CRL-7250): inactive

CN1CCC(c2cn(C)c3ccc(OS(=O)(=O)c4c(F)cccc4F)cc23)CC1
Potency [7]: inactive | Potency [8]: 11200 nM (active) | Potency (CRL-7250): inactive

CN(C)S(=O)(=O)c1ccc(NC(=S)N2CCC(C(O)(c3ccccc3)c3ccccc3)CC2)cc1
Potency [7]: inactive | Potency (CRL-7250): inactive

CCCCCOc1ccc(-c2cc(-c3ccc(C(=O)N[C@H]4C[C@@H](O)[C@@H](O)NC(=O)C5[C@@H](O)[C@@H](C)CN5C(=O)C([C@H](O)CC(N)=O)NC(=O)C([C@H](O)[C@@H](O)c5ccc(O)c(OS(=O)(=O)O)c5)NC(=O)C5C[C@@H](O)CN5C(=O)C([C@@H](C)O)NC4=O)cc3)no2)cc1 (stereo partly drawn) (X2-[Orn(4R-OH,5R-OH)][ξThr(3R)][ξPro(4R-OH)][ξhTyr(3S-OH,4S-OH,3'-OSO3H)][ξGln(3R-OH)][X3]; lactam 1-C)
Potency [9]: inactive | outcome [10]: inactive [at 26.4 µM] | Potency [12]: inactive | outcome [11]: inactive | Potency [4]: inactive | Potency (CRL-7250): inactive

Cn1nc(C(C)(C)C)cc1C(=O)N[C@@H](Cc1cccc(Cl)c1)C(=O)NCC#N
Potency [7]: inactive | Potency [8]: 224 nM (active) | Potency (CRL-7250): inactive

CN(C)CCOc1cc(-c2cn[nH]c2)ccc1NC(=O)C1COc2ccccc2O1 (configuration not stated)
Potency [2]: 27300 nM (active) | Potency [4]: inactive | activity change, negative = inhibition [5]: -42.9% | Potency (CRL-7250): inactive

Cc1onc(-c2ccccc2)c1C(=O)N[C@@H]1C(=O)N2[C@@H]1SC(C)(C)[C@@H]2C(=O)O
Potency [9]: inactive | outcome [10]: inactive | Potency [12]: inactive | outcome [11]: inactive | Potency [4]: inactive | activity change, negative = inhibition [5]: -25.7% | Potency (CRL-7250): inactive
